This note sets out measurements from PubChem BioAssay (NCI).

Among the test systems are NCI-H23 lung; NCI-H226 lung; NCI-H322M lung; HOP-62 NSCLC; NCI-H460 lung; HOP-92 NSCLC; NCI-H522 lung; A549/ATCC NSCLC; 786-0 renal; COLO 205 colon.
Common to all, as to assay: NCI-60 one-dose screen, 48 h (100 = growth as untreated, 0 = no growth, -100 = all killed)
Common to all, as to conditions: 10 µM

The panel holds about 83,000 compounds, 20% with a hit somewhere; the sample as a whole holds those more often.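 The test compound was applied at a single concentration to cells in 96-well plates for 48 hours, and percent growth was recorded.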 A number with no mark means an inactive call. Activity calls are given as the source filed them. How the source made its calls: active means growth percent below 10; inactive means the rest.

As to `COc1ccc(-c2cc(/C=C3\C(=O)Nc4cc(Cl)ccc43)[nH]n2)cc1`, the growth with NCI-H23 lung was 54.1%; with NCI-H226 lung it was 56.1%; in the test with NCI-H322M lung, 81.9%; with HOP-62 NSCLC, 45.4%; in the test with NCI-H460 lung, 22%; in the test with HOP-92 NSCLC it was 51.7%. Moreover, the growth was -14.9% (active) in the test with NCI-H522 lung, 44% with A549/ATCC NSCLC, 52.1% in the test on 786-0 renal and 19.4% in the test with COLO 205 colon.

As to `COc1cccc(-c2nnc(COc3ccc(-c4nc5ccc(C)cc5[nH]4)cc3OC)o2)c1`, the growth with NCI-H23 lung is 88%; in the test on NCI-H226 lung, 84.6%; in the test with NCI-H322M lung, 98%; in the test with HOP-62 NSCLC it was 101%; in the test on NCI-H460 lung it was 36.7%; with HOP-92 NSCLC it was 74%. The growth in the test with NCI-H522 lung is 91.2%; in the test with A549/ATCC NSCLC it was 61.8%; with 786-0 renal it was 81.5%; in the test on COLO 205 colon, 72.6%.

Regarding `O=C(O)CCCCSCCCCC(=O)O`, the growth was 103% with NCI-H23 lung; 93.4% with NCI-H226 lung; 109% with NCI-H322M lung; 95.8% with HOP-62 NSCLC; 113% in the test with NCI-H460 lung; 96.8% in the test on HOP-92 NSCLC. The growth in the test with NCI-H522 lung was 83.3%; in the test on A549/ATCC NSCLC, 90.9%; in the test with 786-0 renal, 101%; in the test on COLO 205 colon, 113%.

In the case of `N#Cc1ccc(-n2cnc(NC(=O)[C@H]3CCN(C#N)C3)c2)cc1`, the growth with NCI-H23 lung was 19.8%; in the test with NCI-H226 lung it was 26.4%; with NCI-H322M lung, 43.5%; in the test on HOP-62 NSCLC, 23%; in the test with NCI-H460 lung it was 15.3%; in the test on HOP-92 NSCLC, 42%. Besides, the growth was -37.8% (active) in the test on NCI-H522 lung, 23.8% in the test on A549/ATCC NSCLC, 23.7% with 786-0 renal and -55.3% (active) in the test with COLO 205 colon.

In the case of `N/C(=N\O)c1cn(C2OC(CO)C(O)C2O)c2ncnc(N)c12` (stereo not given), the growth in the test on NCI-H23 lung is -1.68% (active); in the test on NCI-H226 lung, 26.4%; in the test on NCI-H322M lung, 11%; in the test with HOP-62 NSCLC, -18.8% (active); with NCI-H460 lung, -44.1% (active); with HOP-92 NSCLC, -6.61% (active). Moreover, the growth is -42.9% (active) in the test on NCI-H522 lung, 4.88% (active) in the test with A549/ATCC NSCLC, 20.9% in the test on 786-0 renal and -92.4% (active) in the test on COLO 205 colon.

Turning to `C#Cc1ccc(-n2c(/C=C/c3cc(OC)c(OC)c(OC)c3)nc3ncccc3c2=O)cc1`, the growth with NCI-H23 lung is 73.6%; in the test on NCI-H226 lung, 56.1%; with NCI-H322M lung, 68.3%; in the test on HOP-62 NSCLC, 66.2%; with NCI-H460 lung, 72.6%; with HOP-92 NSCLC it was 6.32% (active). Further, the growth in the test with NCI-H522 lung was 7.99% (active); with A549/ATCC NSCLC, 44.1%; in the test on 786-0 renal it was 75.9%; with COLO 205 colon, 31.1%.

Take `C[C@@H]1N=C(c2ccc(Br)cc2)Nc2nc3ccccn3c2C1=O`: the growth in the test on NCI-H23 lung is 53.7%; in the test on NCI-H226 lung, 68.3%; in the test with NCI-H322M lung it was 74%; with HOP-62 NSCLC, 55.8%; with NCI-H460 lung it was 32.5%; in the test on HOP-92 NSCLC, 59.5%. For the same compound, the growth in the test on NCI-H522 lung is 34.8%; with A549/ATCC NSCLC, 54.7%; in the test on 786-0 renal, 83.1%; in the test with COLO 205 colon, 26.3%.

Regarding `CC(=O)Nc1nc(C)c(C(=O)NNC=O)s1`, the growth with NCI-H23 lung was 97.4%; with NCI-H226 lung, 92.7%; in the test on NCI-H322M lung it was 155%; in the test with HOP-62 NSCLC it was 111%; with NCI-H460 lung, 105%; with HOP-92 NSCLC it was 67.2%. The growth with NCI-H522 lung was 99.5%; in the test on A549/ATCC NSCLC, 107%; with 786-0 renal, 118%; in the test on COLO 205 colon, 128%.

As for `COc1ccc(/C(CS(=O)(=O)c2ccccc2)=N\O)cc1`, the growth in the test on NCI-H23 lung was 105%; with NCI-H226 lung, 89.1%; with NCI-H322M lung it was 108%; with HOP-62 NSCLC, 109%; in the test with NCI-H460 lung, 109%; in the test with HOP-92 NSCLC it was 109%. Besides, the growth in the test on NCI-H522 lung was 97.3%; in the test with A549/ATCC NSCLC, 92.1%; in the test with 786-0 renal it was 104%; in the test on COLO 205 colon, 114%.

For `Oc1[nH]c2ccccc2c1/C=c1/cc2c(c(-c3ccc(C(F)(F)F)cc3)n1)=Nc1ccccc1-2`, the growth with NCI-H23 lung was 71.1%; in the test with NCI-H226 lung, 54.1%; with NCI-H322M lung it was 93.8%; in the test on HOP-62 NSCLC, 85%; in the test with NCI-H460 lung, 22%; with HOP-92 NSCLC, 20.7%. Also, the growth with NCI-H522 lung is 33.5%; in the test on A549/ATCC NSCLC, 56.8%; with 786-0 renal, 66%; with COLO 205 colon it was 33.9%.

For `COc1ccc(C(=O)n2nc(CC(=O)NCc3ccccc3)nc2N)cc1`, the growth in the test on NCI-H23 lung was 108%; with NCI-H226 lung it was 106%; in the test on NCI-H322M lung it was 95.4%; in the test with HOP-62 NSCLC, 108%; in the test with NCI-H460 lung it was 115%; in the test with HOP-92 NSCLC it was 111%. Further, the growth is 104% with NCI-H522 lung, 109% with A549/ATCC NSCLC, 97% with 786-0 renal and 117% in the test with COLO 205 colon.

As for `O=C(N/N=C\c1cc(Cl)ccc1O)c1ccncc1`, the growth in the test with NCI-H23 lung was 46%; with NCI-H226 lung, 31.6%; with NCI-H322M lung it was 59.5%; in the test with HOP-62 NSCLC, 55.7%; with NCI-H460 lung, 25.3%; in the test on HOP-92 NSCLC, 47.5%. The growth in the test with NCI-H522 lung was 11.7%; in the test on A549/ATCC NSCLC it was 79.8%; in the test on 786-0 renal, 19.1%; with COLO 205 colon it was 23.7%.

For `CCNC1(NC#N)CCCCC1`, the growth with NCI-H23 lung was 102%; in the test on NCI-H226 lung it was 95.6%; with NCI-H322M lung it was 113%; in the test on HOP-62 NSCLC, 109%; with NCI-H460 lung it was 113%; with HOP-92 NSCLC it was 85%. Further, the growth is 123% in the test with NCI-H522 lung, 91.4% in the test with A549/ATCC NSCLC, 100% in the test with 786-0 renal and 111% with COLO 205 colon.

Regarding `O=C(Cn1ccc(=O)[nH]c1=O)c1ccc([N+](=O)[O-])o1`, the growth in the test with NCI-H23 lung was 108%; in the test on NCI-H226 lung, 103%; in the test with NCI-H322M lung it was 120%; in the test on HOP-62 NSCLC, 118%; in the test with NCI-H460 lung, 100%; with HOP-92 NSCLC it was 136%. Further, the growth is -91.7% (active) with NCI-H522 lung, 109% in the test with A549/ATCC NSCLC, 108% with 786-0 renal and 71.5% in the test on COLO 205 colon.
